The assay can be described thus: High-throughput drug toxicity screening in the BPDCN cell line Gen2.2 (AID 1224824). The note with it: Gen2.2 BPDCN cells; at 45.8 µM (top of the series) unless noted. An excerpt: Blastic plasmacytoid dendritic cell neoplasm (BPDCN) is a rare, aggressive and largely incurable hematologic malignancy originating from plasmacytoid dendritic cells (pDCs). Although an initial response to chemotherapy is common, BPDCN prognosis is extremely poor and most patients relapse with drug-resistant disease leading to a median overall survival of ~1 year after diagnosis. To explore novel potential therapeutic strategies in BPDCN, we performed a high-throughput drug toxicity screening in BPDCN cell liens, using of a library of 1,912 small molecules, enriched for compounds that are either approved or in early stages of development for cancer therapy.
A total of 500 exponentially growing Gen2.2 cells were seeded per well in 5 uL of media (RPMI + Glutamine, without phenol red plus10% FBS and 1X Pen/Strep) into 1536-well solid white high base tissue culture treated Greiner One Bio Plates (789173-F), using a multidrop combi dispenser and a small sterile cassette. Compounds and controls totaling 23nL per well (negative control DMSO and positive control 9.2 uM Bortezomib-final) were immediately added to the plates using a 1536 head pin tool from Kalypsys. The plates were then covered with stainless steel gasket lids from Kalypsys and incubated for 48 hours at 37C under 95% relative humidity with 5% CO2. After 48 hours, the plates were removed and allowed to reach room temperature before 3 uL of Cell Titer Glo reagent (Promega) were added using an Aurora Flying Reagent Dispenser Bioraptor. The plates were then spun at 1000 rpms to remove bubbles and incubated for 15 minutes at room temperature before reading on a ViewLux using a luminescent filter with a 10 second exposure. The relative luciferase units were used to calculated percent activity using DMSO as 100% and Bortezomib as 0%.
For the compound `COC(=O)[C@H](c1ccccc1Cl)N1CCc2sccc2C1`, the cell viability, % of control (lower = more cytotoxic) came to 95.6%.
For `CC1C(=O)OC2C(O)C34C5CC(C(C)(C)C)C36C(OC(=O)C6O)OC4(C(=O)O5)C12O` (stereo not given) the value was 158%; for `NC(N)=Nc1nc(CSCCC(N)=NS(N)(=O)=O)cs1`, 171%; for `Nc1nc(Cl)nc2c1ncn2[C@@H]1O[C@H](CO)[C@@H](O)[C@H]1F`, 159%.
On to `Cn1cc(-c2ccc3nnc(Sc4ccc5ncccc5c4)n3n2)cn1`, for which the cell viability, % of control (lower = more cytotoxic) stood at 121%.
For `c1cc(OCCN2CCCCC2)cc(-c2n[nH]c3ccc(-c4ncn[nH]4)cc23)c1` the value was 107%; for `CC(=O)OCC(=O)[C@@]1(O)CC[C@H]2[C@@H]3CCC4=CC(=O)C=C[C@]4(C)[C@@H]3[C@@H](O)C[C@@]21C`, 165%.
For `C[C@@H]1[C@H](O)[C@@H](C)C=CC=CC=CC=CC=CC=CC=C[C@H](O[C@@H]2O[C@H](C)[C@H](O)[C@H](N)[C@@H]2O)C[C@@H]2O[C@](O)(C[C@@H](O)C[C@@H](O)[C@H](O)CC[C@@H](O)C[C@@H](O)CC(=O)O[C@H]1C)C[C@H](O)[C@@H]2C(=O)O` the value was 485%; for `CCOC(=O)N1c2ccc(C(F)(F)F)cc2[C@@H](N(Cc2cc(C(F)(F)F)cc(C(F)(F)F)c2)C(=O)OC)C[C@H]1CC`, 115%.
For `CO[C@H]1/C=C\O[C@@]2(C)Oc3c(C)c(O)c4c(O)c(c(C=NN5CCN(C6CCCC6)CC5)c(O)c4c3C2=O)NC(=O)C(C)=CC=C[C@H](C)[C@H](O)[C@@H](C)[C@@H](O)[C@@H](C)[C@H](OC(C)=O)[C@H]1C` the value was 1.16%.
For the compound `CN(C)c1ccccc1CN1CCCN(Cc2ccccc2N(C)C)C1c1ccncc1`, the cell viability, % of control (lower = more cytotoxic) was 13.5%.
The figure for `COc1cccc(OC)c1-c1cc(C(=O)NC2(C(=O)O)C3CC4CC(C3)CC2C4)nn1-c1ccnc2cc(Cl)ccc12` (stereo not given) is 119%.
For `O=C(O)c1nc(=O)[nH]c(=O)[nH]1` the value was 161% [at 23.2 µM]; for `CC[C@H](C=C[C@@H](C)[C@H]1CC[C@H]2[C@@H]3CC=C4C[C@@H](O)CC[C@]4(C)[C@@H]3CC[C@]12C)C(C)C`, 72.7% [at 23.2 µM].
The figure for `CNc1nc(Nc2ccc(C(=O)N3CCOCC3)cc2OC)ncc1Cl` is 103%; for `Cc1cc(CS(=O)(=O)c2ccccc2)cc(OCc2ccc(CN3CCC[C@H]3CO)cc2)c1` it is 318%; for `CC(C)(O)CC(=O)NCCn1ccc2ncnc(Nc3ccc(Oc4cccc(C(F)(F)F)c4)c(Cl)c3)c21` it is 75.3%.
As to `C=CC[N+]1([C@H]2C[C@H]3[C@@H]4CC[C@H]5C[C@H](O)[C@@H](N6CCOCC6)C[C@]5(C)[C@@H]4CC[C@]3(C)[C@H]2OC(C)=O)CCCC1`, the cell viability, % of control (lower = more cytotoxic) stood at 168%.
The figure for `CCC(c1ccc(O)cc1)C(CC)c1ccc(O)cc1` (stereo not given) is 149%; for `Cc1cccc(-c2[nH]c(C(C)(C)C)nc2-c2ccc3c(c2)OCO3)n1` it is 235%; for `NC[C@H]1O[C@H](O[C@@H]2[C@@H](O)[C@@H](O[C@H]3O[C@H](CO)[C@@H](O)[C@H](N)[C@@H]3O)[C@H](N)C[C@@H]2N)[C@H](O)[C@@H](O)[C@H]1O` it is 161%.
For `O=c1cc(-c2ccc(O)c(O)c2)oc2cc(O)cc(O)c12` the value was 264%.
For `O=[N+]([O-])c1ccc(Nc2ccccc2-c2ccccc2)c2nonc12` the value was 145%.
For `CC(O)=C(C#N)C(=O)Nc1ccc(C(F)(F)F)cc1`, the cell viability, % of control (lower = more cytotoxic) turned out to be 75%.
The figure for `NCc1c[nH]c(=S)n1[C@H]1CCc2c(F)cc(F)cc2C1` is 61.4%; for `C[C@]12CCC3=C4CCC(=O)C=C4CC[C@@H]3[C@H]1CC[C@@]2(O)CC#N` it is 106%.
As for `CO[C@H]1O[C@@H]2O[C@@]3(C)CC[C@@H]4[C@@H](C)CC[C@@H]([C@H]1C)[C@@]24OO3`, the cell viability, % of control (lower = more cytotoxic) came to 62.1%.
For `Cc1cc2c(cc1C1(c3ccc(C(=O)O)cn3)CC1)C(C)(C)CCC2(C)C` the value was 529%.
Turning to `C[C@@H]1O[C@@H](O[C@H]2CC[C@@]3(C)[C@H](CC[C@@H]4[C@H]3C[C@@H](O)[C@]3(C)[C@@H](C5=CC(=O)OC5)CC[C@]43O)C2)C[C@H](O)[C@@H]1O[C@H]1C[C@H](O)[C@H](O[C@H]2C[C@H](O)[C@@H](O)[C@@H](C)O2)[C@H](C)O1` (stereo in doubt), the cell viability, % of control (lower = more cytotoxic) turned out to be 7.85% [at 92.2 µM].
With `Cc1ccc(C(=O)N(CCCN)[C@@H](c2oc3cc(Cl)ccc3c(=O)c2Cc2ccccc2)C(C)C)cc1`, the cell viability, % of control (lower = more cytotoxic) was 8.98%.
The figure for `OCCn1cc(-c2ccc3c(c2)CCC3=NO)c(-c2ccncc2)n1` is 4.73%.
With `CN[C@@H](C)[C@H]1[C@H](O)C[C@@]2(C)[C@@H]3CC[C@H]4C(C)(C)[C@@H](NC)CC[C@@]45C[C@@]35CC[C@]12C`, the cell viability, % of control (lower = more cytotoxic) came to 71.1%.
For `COc1cc2nccc(Oc3ccc(NC(=O)Nc4ccc(F)cc4F)c(F)c3)c2cc1OC`, the cell viability, % of control (lower = more cytotoxic) is 205%.
The figure for `CN1CCN2c3ncccc3Cc3ccccc3C2C1` (stereo not given) is 260%; for `CC(C)CNc1ccnc(NCc2csc(-c3ccccc3)n2)n1` it is 74.3%; for `O=C(NCCCCN1CCOCC1)c1cc2ccccc2o1` it is 213%.
The figure for `CCc1cccc(CC)c1NC(=O)N1Cc2[nH]nc(NC(=O)c3ccc(N4CCN(C)CC4)cc3)c2C1` is 146%.
The figure for `N#CC(c1ccnc(NCCc2cccnc2)n1)c1nc2ccccc2s1` (stereo not given) is 9.41%; for `CC[C@@H]([C@H](C)O)n1ncn(-c2ccc(N3CCN(c4ccc(OCC5CO[C@@](Cn6cncn6)(c6ccc(F)cc6F)C5)cc4)CC3)cc2)c1=O` (stereo not given in full) it is 169%.
As to `COc1ccnc(CS(=O)c2nc3ccc(OC(F)F)cc3[nH]2)c1OC` (stereo not given), the cell viability, % of control (lower = more cytotoxic) was determined as 282%.

These data come from PubChem BioAssay (NCATS).
